Compound activity (PubChem)
Shown are actives, neighbours in structure and some others; about 9.4% of the full set was active somewhere.
Pf growth 96h: Primary qHTS for delayed death inhibitors of the malarial parasite plastid, 96 hour incubation; Potency, µM (doses to about 28.7 µM), for inactives: at the top dose activity change, negative = inhibition, actives largely listed as inhibitors; P. falciparum luciferase reporter growth, 96 h; 320,000 tested, 6.9% active; further: on the % scale 0 is the no-effect control and ±100 the full control effect
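P. falciparum expressing integrated firefly luciferase, in erythrocytes at 2% hematocrit, 0.05% parasitemia, incubated with compounds 96 h at 37 C, 5% CO2. Growth inhibition read as loss of luminescence; two-generation exposure targets delayed-death apicoplast inhibitors.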
SARS PLpro yeast: qHTS of Yeast-based Assay for SARS-CoV PLP; S. cerevisiae expressing SARS-CoV PLpro, growth rescue; Potency, µM (top dose mostly 32.9 µM), for inactives: at the top dose activity, positive = growth rescue, usual class: activators; 330,000 tested, 0.19% active; calls by dose curve; further: 0% is about no effect; nearly all actives have a fitted effect of over 55% in size
AMA1-RON2 inh: qHTS for Inhibitors of AMA1-RON; Towards Development of Antimalarial Drug Lead: Primary Screen | Potency, µM (doses to about 58.2 µM), for the others: at the top dose activity change, negative = inhibition, hits mostly inhibitors | AID 720542, 2013 | AlphaScreen AMA1-biotinylated RON2 peptide binding | Plasmodium falciparum AMA1 (3D7) - RON2 peptide interaction | 360,000 tested, 0.2% active;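 further: 0% = vehicle wells and -100% = peptide control; nearly all actives have a fitted effect of over 45% in size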
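AMA1 (3D7) with his tag at 25 nM final met compounds first, then biotinylated RON2 peptide at 25 nM; detection used donor plus acceptor beads, 10 µg/mL apiece, read by AlphaScreen after 30 min at room temperature.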
Pf growth 48h: Primary qHTS for delayed death inhibitors of the malarial parasite plastid, 48 hour incubation; P. falciparum luciferase growth in erythrocytes, 48 h; Potency, µM (top dose mostly 28.7 µM), for inactives: at the top dose activity change, negative = inhibition, hits mostly inhibitors; 310,000 tested, 5.9% active; AID 504832, 2011; further: on the % scale 0 is the no-effect control and ±100 the full control effect
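In quantitative HTS format, infected erythrocytes bearing luciferase-reporter parasites were treated for a single generation at 37 C. Luminescence after adding detection reagent served as the growth measure.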
An asterisk follows results filed as active; ? = inconclusive; . = no result shown; [ ] = remark or other dose. Unless noted, the call rests on the fitted dose curve; in most records, active means well fitted curve in the direction sought with a large enough effect; inconclusive means small, poorly fitted or top-dose-only effect, or another doubt; inactive means no such curve, though single readings can be large; an effect the other way counts as inactive or inconclusive. Potency means the concentration at half of the fitted maximal effect.

SMILES	Pf growth 96h	SARS PLpro yeast	AMA1-RON2 inh	Pf growth 48h
CCOC(=O)N1CCN(c2cc(NCCC(=O)O)c3c4c(onc24)-c2ccccc2C3=O)CC1	-5%	-4%	?	8.3µM*
COc1ccc(CCNC(=O)Cn2c(=O)cnc3ccccc32)cc1	-86%	6%	0%	.
COc1ccc(CN2CCN(S(=O)(=O)c3ccc(NC(C)=O)cc3)CC2)cc1	?	0%	?	?
Cc1ccc(CN=Cc2[nH]c3ccc(Br)c(Cl)c3c2O)cc1	.	-35%	-2%	3.3µM*
Cc1ccc(NC(=O)COC(=O)C2(c3ccc(Cl)cc3)CCCC2)cc1	?	3%	?	?
CCC1=Nc2cc(C(=O)NCC3CCCO3)ccc2Sc2ccc(Cl)cc21 (configuration not stated)	?	1%	-8%	?
O=C(NCc1ccncc1)c1cc(C(=O)C2CCCCC2)c[nH]1	?	0%	-5%	254%
CSCCC(NS(=O)(=O)c1ccc(C)cc1)C(=O)N1CCN(C(c2ccccc2)c2ccccc2)CC1 (configuration not stated)	6.6µM*	-1%	0%	3.7µM*
C/C(=N\Nc1cccc(Cl)c1)C1(C)N(O)C(C)(C)C(c2ccco2)=[N+]1[O-] (configuration not stated)	?	1%	-19%	7.4µM*
O=C(COc1ccc(N2C(=O)c3ccccc3C2=O)cc1)c1ccccc1	-4%	10%	-1%	19%
Cc1ccc(CNC(=O)c2ccc(N3CCC4(CC3)CC(c3cccc(Br)c3)=NO4)c(NC(=O)c3ccco3)c2)cc1	3.7µM*	-3%	-1%	1.7µM*
Cn1c(N)c(C(=O)COC(=O)c2cc(S(=O)(=O)N3CCCCC3)ccc2Cl)c(=O)n(C)c1=O	-7%	12%	3%	-3%
COc1ccc(NS(=O)(=O)c2cc(NC(=O)c3ccco3)ccc2N2CCCCC2)cc1	9.3µM*	16%	-10%	?
O=C(NCCC1CCCCN1S(=O)(=O)c1ccccc1)C(=O)NCc1ccc(F)cc1 (configuration not stated)	?	4%	0%	10µM*
Cc1nn(-c2ccccc2)c(N)c1C1(O)C(=O)N(C(C)C)c2ccccc21 (configuration not stated)	-15%	9%	-12%	15%
CCOc1ccc(CCNC(=O)c2sc3nc4n(c(=O)c3c2C)CCC4)cc1OCC	0%	-2%	1%	?
COC(=O)CC1C(=O)NCCN1C(=O)c1ccc2oc(C(C)C)nc2c1 (configuration not stated)	15µM*	7%	-13%	7%
CC(=O)NC12CC3CC(C1)CC(C(=O)Oc1ccc(N(C)S(=O)(=O)c4cc(C)ccc4C)cc1)(C3)C2	13µM*	-1%	-8%	?
CCCc1n(CC(O)COCC2CC=CCC2)c2ccccc2[n+]1C (configuration not stated)	35%	0%	-2%	?
CCOc1ccc(Cn2nnc(C(=O)Nc3cc(C)cc(C)c3)c2N)cc1	?	0%	5%	-9%
O=C(NNc1nc(-c2ccccc2)cs1)c1ccccc1	2.3µM*	-1%	27%	?
Clc1ccc2oc(-c3ccccc3)cc(=NCCCN3CCOCC3)c2c1	?	-6%	-6%	4.7µM*
CC1CCN(CCOc2cccc(Br)c2)CC1	?	-11%	3%	8%
COc1cc2c(cc1OC)C1O[C@](CCCCN3C(=O)c4ccccc4C3=O)(C2)Oc2c1c(=O)oc1ccc(F)cc21	-14%[5.75 µM]	-3%[6.58 µM]	.	?
CN(C[C@H](Cc1ccccc1)N(C[C@H](Cc1ccccc1)N(CC1(c2ccccc2)CC1)N=O)N=O)N=O	10µM*	1%	-7%	?
SMILES	Pf growth 96h	SARS PLpro yeast	AMA1-RON2 inh	Pf growth 48h
CN(c1ccc(C(=O)NC2CCCC2)cc1)S(=O)(=O)c1ccc(Cl)cc1	33%	1%	4%	-19%
CCNc1nc(NC(C)C)nc(Oc2ccc(OCCOc3ccc(C)cc3)nn2)n1	12µM*	-6%	11%	?
CC[n+]1c(C)cc(C)n1-c1ccccc1	8.3µM*	4%	0%	?
CCC(=O)NC(=S)Nc1c(C)cc(Br)cc1C	116%	1%	0%	-18%
COc1ccc(C(=O)Nc2nnc(Cc3ccc(OC)c(OC)c3)s2)c(OC)c1	151%	-5%	-9%	2.3µM*
Cc1c(O)ccc2c(CN3CCN(C/C=C/c4ccccc4)CC3)cc(=O)oc12	?	0%	0%	2.6µM*
NC(=O)CSc1nnc(-c2cnccn2)n1Cc1ccco1	27%	3%	?	7%
CCOC(=O)c1ccccc1NC(=O)CN(c1ccccc1)S(=O)(=O)N(C)C	.	-1%	-6%	3.3µM*
CCCNC(=O)Cn1c(=O)/c(=C\c2ccc(-c3ccc([N+](=O)[O-])cc3)o2)s/c1=C\C(=O)C(C)(C)C	?	13%	-8%	9.3µM*
Fc1ccc(-n2cc(-c3ccccc3)c3c(NN4CCOCC4)ncnc32)cc1	?	-1%	-9%	15µM*
CCOc1cc2c3c(c1)C1(C(=O)N3C(C)(C)CC2C)C(C#N)=C(N)N2C(=C1C#N)Nc1ccccc12 (configuration not stated)	?	-11%	-18%[2.32 µM]	3.3µM*
CSC(=Nc1ccccc1)C1=C(O)COC1=O	-9%	2%	-3%	6%
CCOC(=O)[C@H]1[C@H]2COc3ccc(OC)cc3[C@@H]2N2C(=O)CN(Cc3ccco3)C(=O)[C@@]12C	?	-6%	0%	?
O=C(Nc1ccc(CN2CCOCC2)cc1)c1ccc(-c2cccc(Cl)c2)o1	?	-9%	-16%	1.5µM*
CC(C)Cn1cnc2sc3c(c2c1=N)CCCC3	.	7%	1%	.
CCCN1C(=O)c2cc(C(=O)Nc3ccccc3C)ccc2C1Nc1ccccc1C (configuration not stated)	?	1%	-1%	?
CCOc1ccccc1C(=O)N/N=C/c1coc2ccc(C)cc2c1=O	-7%	25%	74%	-3%
C[C@@]12C(=O)OC(=O)[C@]1(C)[C@H]1CC[C@@H]2O1	1µM*	.	.	2µM*
Cc1cc(=O)oc2c3c(cc(OCC(=O)NCC(=O)O)c12)OC(C)(C)CC3	11%	2%	-3%	-7%
COc1ccccc1-c1cnn2c(NCc3ccccc3)cc(C)nc12	?	1%	142%	-10%
O=S(=O)(Nc1ccc(N=Nc2ccc(O)c3ccccc23)cc1)c1ccccc1	5.2µM*	-49%	?	2.3µM*
COc1ccc(Cc2nnc(NC(=O)c3c(-c4ccccc4)noc3C)s2)cc1OC	10µM*	-8%	.	?
COC(=O)C1=C(c2ccc(F)cc2OCc2ccccc2)C[C@@H]2CC[C@H]1N2C(=O)NCc1ccc(Br)cc1	?	-3%	-9%	2.1µM*
COc1ccc(-c2noc(CCC(=O)NC3CCCCCC3)n2)cc1	?	-6%	3%	-9%
O=C(Nc1cccc(Cl)c1)NC1(C(=O)NCc2cccs2)CCCCC1	?	4%	-5%	?
